The list is not random: actives were taken first. Their share in the collection is about 9.4%.
Pf growth 48h = inhibits P. falciparum growth in the first generation, 48 h | P. falciparum luciferase growth in erythrocytes, 48 h | Potency, µM (highest dose often 28.7 µM), without a hit: top-dose activity change, negative = inhibition, usual class: inhibitors | hit rate 5.9% among 310,000 | AID 504832; also: % is scaled to controls: 0 for no effect and ±100 for the full control effect
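Growth was read as firefly luciferase luminescence after a 48 h, 37 C, 5% CO2 exposure of compounds to reporter-bearing P. falciparum cultures (0.1% parasitemia, 2% hematocrit final) in Albumax-supplemented RPMI 1640.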
Pf growth 96h = P. falciparum growth inhibition at 96 hours. Potency, µM (top dose mostly 28.7 µM), for inactives: top-dose activity change, negative = inhibition, hits mostly inhibitors. P. falciparum luciferase reporter growth, 96 h. hit rate 6.9% among 320,000. AID 504834; also: % is scaled to controls: 0 for no effect and ±100 for the full control effect
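Delayed-death screen, second-generation endpoint: infected erythrocytes, 2% hematocrit, 0.05% parasitemia final; 96 hours at 37 C, 5% CO2; luciferase detection reagent; luminescence decrease equals reduced growth.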
SARS PLpro yeast = inhibitors of SARS-CoV papain-like protease in yeast | Potency, µM (doses to about 32.9 µM), without a hit: at the top dose activity, positive = growth rescue, hits mostly activators | hit rate 0.19% among 330,000 | S. cerevisiae expressing SARS-CoV PLpro, growth rescue; calls by dose curve; also: 0% is about no effect; nearly all actives have a fitted effect of over 55% in size
AMA1 RON2 block = disrupts binding of P. falciparum AMA1 to RON2; AlphaScreen AMA1-biotinylated RON2 peptide binding; Potency, µM (top dose mostly 58.2 µM), for inactives: top-dose activity change, negative = inhibition, most hits filed as inhibitors; hit rate 0.2% among 360,000;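 also: 0% = vehicle wells and -100% = peptide control; nearly all actives have a fitted effect of over 45% in size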
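AMA1 (3D7) with his tag at 25 nM final met compounds first, then biotinylated RON2 peptide at 25 nM; detection used donor plus acceptor beads, 10 µg/mL apiece, read by AlphaScreen after 30 min at room temperature.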
Active calls of the source: *; ? = inconclusive; / = not tested or not shown; [ ] = dose if it differs, or a comment. Unless noted, calls follow the shape of the dose curve; as a rule, active = well fitted curve in the direction sought with a large enough effect; inconclusive = small, poorly fitted or top-dose-only effect, or another doubt; inactive = no such curve, though single readings can be large; an effect the other way counts as inactive or inconclusive. Potency is read from the fitted curve at half-maximal effect.

SMILES	Pf growth 48h	Pf growth 96h	SARS PLpro yeast	AMA1 RON2 block
Cc1ccc(C2Nc3ccc4ccccc4c3C3=C2C(=O)CC(C)(C)C3)o1 (stereo not given)	15µM*	?	0%	-4%
Oc1ccc(-[n+]2c(-c3ccccc3)cc(-c3ccccc3)cc2-c2ccccc2)cc1	0.37µM*	0.13µM*	-1%	-12%
CC(C)(C)N1OC2CC1c1nc3ccccc3n1C2 (stereo not given)	45%	0%	-7%	-1%
Fc1ccc2c(c1)nnn2C1CCN(Cc2c(Cl)cccc2Cl)CC1	10µM*	10µM*	-4%	2%
CCSC1=C(C#N)C2(CCCCC2)C2=C(CC(C)(C)CC2=O)N1	15%	?	0%	-4%
Fc1cccc(NC(=S)NCc2cccnc2)c1	-11%	7.4µM*	-23%	-3%
CN(C)c1nc(-c2ccccc2)[n+](C)s1	12µM*	23%	-1%	44%
O=C(NCc1ccccc1)NC(=O)c1ccccc1F	60%	?	-9%	0%
CCN(CC)CC#Cc1ccc(C)cc1	14%	20%	1%	-11%
O=C(C1CC1)N1CCC(C(O)(c2ccccc2)c2ccccc2)CC1	-7%	/	-19%	-3%
Cc1ccc(S(=O)(=O)NCCCCCC(=O)Nc2cccc(C)c2)cc1	-10%	12µM*	-4%	8%[2.32 µM]
FC(F)(F)c1ccc2c(c1)nnn2C1CCN(Cc2nnnn2Cc2ccccc2)CC1	7.4µM*	10µM*	-1%	7%
CC(C)(C)N(Cc1ccccc1)C(=O)COC(=O)C1CCN(c2ccc(C(F)(F)F)cn2)CC1	10µM*	?	0%	-2%
CCOc1cccc(CN2CCCC(N3CCc4ccccc4C3)C2)c1O (stereo not given)	1.7µM*	-19%	6%	61%
Cc1occc1-c1nnc(SCC(=O)Nc2c(F)cccc2F)n1C	7%	11%	-4%	0%
COc1ccccc1-c1nc2cc3ccccc3cc2nc1-c1ccccc1OC	?	12µM*	0%	-10%
CCOc1ccc(-c2nc(CSCC(=O)NC3CC3)c(C)o2)cc1	13µM*	23%	-5%	-5%
Fc1ccc(-n2cc(CNCCc3ccccn3)c(-c3ccccc3Cl)n2)cc1	8.3µM*	23%	3%	23%
Cc1cc(Br)c(OCc2ccc(C(=O)N/N=C/c3ccc[nH]3)cc2)c(Br)c1	2.6µM*	10µM*	-1%	61%
O=[N+]([O-])c1ccc(-[n+]2c(-c3ccccc3)cc(-c3ccccc3)cc2-c2ccccc2)cc1	?	0%	-5%	-2%
Cc1ccc(-n2nc3c(c2NC(=O)c2ccco2)CS(=O)C3)c(C)c1 (stereo not given)	-3%	7%	-2%	-10%
Cc1cc(=O)[nH]c(SCC(=O)Nc2nc3ccccc3s2)n1	79%	21%	1%	-1%
CN1CC2=Cc3ccccc3OC23Oc2ccccc2C=C3C1	9.3µM*	12µM*	1%	-8%
O=C(NC(C(=O)N/N=C/c1c2ccccc2cc2ccccc12)c1n[nH]c(=O)c2ccccc12)c1ccccc1 (stereo not given)	12µM*	13µM*	?	-2%
NC(=S)N/N=C/c1c(O)c(Br)cc2oc3c(c12)CCCC3	3.3µM*	?	1%	23%
SMILES	Pf growth 48h	Pf growth 96h	SARS PLpro yeast	AMA1 RON2 block
COc1ccc(CNS(=O)(=O)c2c(C)[nH]c(C)c2C(=O)N2CCCCC2)cc1	-1%	14%	1%	-1%
O=C(Nc1cccnc1)c1ccc(Br)c(S(=O)(=O)N2CCCC2)c1	13µM*	?	3%	-7%
COc1ccccc1CC(=O)NNC(=O)c1cccs1	17%	0.26µM*	1%	0%
CC(C(=O)O)c1ccc(-c2ccccc2)c(F)c1 (stereo not given)	6%	0%	-1%	-4%
CCc1nc2ccccc2n1CC(C)C(=O)O (stereo not given)	-16%	?	-6%	0%
Cc1cccc(NCCC(=O)c2ccc(Br)cc2)c1	13%	34%	-17%	-4%
CC1(C(=O)NCc2ccccc2)CN(S(C)(=O)=O)CC(=O)N1Cc1cccc(F)c1 (stereo not given)	/	/	/	11%
COC(=O)NN=C1CCC(c2ccccc2)CC1 (stereo not given)	10%	?	-1%	14%
O=C(Cc1csc(Nc2nc(=S)[nH]c3ccccc23)n1)NCCCN1CCN(c2ccccc2F)CC1	8%	?	8%	33%
Cc1ccc2c(c1)nnn2C1CCN(CC(=O)c2ccc(Cl)cc2)CC1	?	1%	-2%	-5%
O=C(Nc1ccc(Cl)cn1)c1ccccc1F	212%	36%	/	4%

Assay outcomes: PubChem BioAssay, National Center for Advancing Translational Sciences (NCATS)
